PubChem BioAssay (NCI)
Values joined by “and” are separate entries in the source; they are usually repeats but may differ in a detail not shown here. Equal values may be shown once. This is part of a sample that, as a whole, favours compounds with a hit. Of some 79,000 tested, about 15% had one in any assay. Active and inactive are the calls of the source. Rule as the data show it: active = growth inhibition above about 70%; inactive = the rest.

Test: NCI Yeast Anticancer Drug Screen. Data for the cln2 rad14 strain (AID 165);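 also: 0% = growth equal to vehicle treated cultures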
Conditions: S. cerevisiae cln2 rad14 strain, at 5.0 µM (retest, dose inferred, filed as 0.5), stronger effect = higher value
Experimental: Growth inhibition of yeast strains with defined genetic alterations is measured as a screen for potential anti-cancer activity. Selected strains with alterations in DNA damage repair or cell cycle control were exposed to compounds and growth inhibition was measured relative to vehicle treated controls. The strain used in this assay is cln2 rad14

| SMILES | growth inhibition |
| --- | --- |
| O=C(Cc1ccccc1)C(F)(F)F | 4% (inactive) |
| Oc1ccc2c(c1)CCc1ccccc1-2 | 1% (inactive) |
| Cc1nc(Sc2nc3ccc([N+](=O)[O-])cc3s2)sc1C | -9% (inactive) |
| Cc1c(O)ccc(SC#N)c1C | 29% (inactive) |
| NC(=S)Nc1ccc2c(c1)Cc1ccccc1-2 | -5% (inactive) |
| COc1cccc(NC(=O)c2c(SC)n[nH]c2N)c1 | 30% (inactive) |
| CCOC(=O)COc1cc(-c2ccccc2F)nc2cc3c(cc12)OCO3 | 8% (inactive) |
| CC1(C)OCC(COC(c2ccccc2)(c2ccccc2)c2ccccc2)O1 (configuration not stated) | -4% (inactive) |
| COC1=CC(=O)c2c(O)c3c(c(O)c2C1=O)CC(C)(O)OC3 (configuration not stated) | 21% (inactive) |
| Cn1c(-c2ccccc2)c(/C=C/C2=[N+](C)c3ccccc3C2(C)C)c2ccccc21 | 59% (inactive) |
| COc1cc(/C=C/C(=O)CC(=O)/C=C/c2ccc(O)c(OC)c2)ccc1O | 15% (inactive) |

Same assay, conditions: S. cerevisiae cln2 rad14 strain, at 50.0 µM (retest, dose inferred, filed as 5.0), stronger effect = higher value

| SMILES | growth inhibition |
| --- | --- |
| O=C(Cc1ccccc1)C(F)(F)F | 2% (inactive) |
| Oc1ccc2c(c1)CCc1ccccc1-2 | 98% (active) |
| Cc1nc(Sc2nc3ccc([N+](=O)[O-])cc3s2)sc1C | 85% (active) |
| Cc1c(O)ccc(SC#N)c1C | 85% (active) |
| NC(=S)Nc1ccc2c(c1)Cc1ccccc1-2 | -10% (inactive) |
| COc1cccc(NC(=O)c2c(SC)n[nH]c2N)c1 | 75% (active) |
| CCOC(=O)COc1cc(-c2ccccc2F)nc2cc3c(cc12)OCO3 | 15% (inactive) |
| CC1(C)OCC(COC(c2ccccc2)(c2ccccc2)c2ccccc2)O1 (configuration not stated) | 16% (inactive) |
| COC1=CC(=O)c2c(O)c3c(c(O)c2C1=O)CC(C)(O)OC3 (configuration not stated) | 45% (inactive) |
| Cn1c(-c2ccccc2)c(/C=C/C2=[N+](C)c3ccccc3C2(C)C)c2ccccc21 | 98% (active) |
| COc1cc(/C=C/C(=O)CC(=O)/C=C/c2ccc(O)c(OC)c2)ccc1O | 88% (active) |

Same assay, conditions: S. cerevisiae cln2 rad14 strain, at 50.0 µM, stronger effect = higher value

| SMILES | growth inhibition |
| --- | --- |
| O=C(Cc1ccccc1)C(F)(F)F | -15.6% (inactive) |
| O=C(O)CC(NC(=O)OCc1ccccc1)C(=O)O (configuration not stated) | 16.5% (inactive) and -33.6% (inactive) |
| CCOC(=O)C(NC(C)=O)C(C)=O (configuration not stated) | -4.15% (inactive) and -11.7% (inactive) |
| c1ccc(CSSCc2ccccc2)cc1 | -5.5% (inactive) and -8.2% (inactive) |
| Oc1ccc2c(c1)CCc1ccccc1-2 | 99.2% (active) |
| Nc1c(O)nc[nH]c1=O | -1.55% (inactive) and -39.1% (inactive) |
| O=S(=O)(O)NC1CCCCC1 | -50.7% (inactive) and -6.3% (inactive) |
| Cc1nc(Sc2nc3ccc([N+](=O)[O-])cc3s2)sc1C | 46% (inactive) |
| CC(C)(C)OC(=O)N1CCCC1C(=O)O (configuration not stated) | 6.05% (inactive) and -24.8% (inactive) |
| Cc1c(O)ccc(SC#N)c1C | 84% (active) |
| NC(=S)Nc1ccc2c(c1)Cc1ccccc1-2 | 23.4% (inactive) |
| NC(N)=N/N=C(/C=N/N=C(N)N)C(O)C(O)CO (configuration not stated) | -39.3% (inactive) and -17.4% (inactive) |
| NC(C(=O)O)C(O)C(=O)O (configuration not stated) | 10.4% (inactive) and -5.6% (inactive) |
| O=[N+]([O-])c1ccc(NCS(=O)(=O)O)cc1 | -12.2% (inactive) and -15.8% (inactive) |
| CCOC(=O)COc1cc(-c2ccccc2F)nc2cc3c(cc12)OCO3 | 23.6% (inactive) |
| CC1(C)OCC(COC(c2ccccc2)(c2ccccc2)c2ccccc2)O1 (configuration not stated) | -33% (inactive) |
| COC1=CC(=O)c2c(O)c3c(c(O)c2C1=O)CC(C)(O)OC3 (configuration not stated) | 47.9% (inactive) |
| O=C1CCCCC1C(O)c1ccc([N+](=O)[O-])cc1 (configuration not stated) | -2.35% (inactive) and -15.2% (inactive) |
| Cn1c(-c2ccccc2)c(/C=C/C2=[N+](C)c3ccccc3C2(C)C)c2ccccc21 | 99% (active) |
| COc1cc(/C=C/C(=O)CC(=O)/C=C/c2ccc(O)c(OC)c2)ccc1O | 84.3% (active) |
